Test systems include NCI-H23 lung; NCI-H226 lung; NCI-H322M lung; HOP-62 NSCLC; NCI-H460 lung; NCI-H522 lung; A549/ATCC NSCLC; 786-0 renal; COLO 205 colon; DU-145 prostate; K-562 leukemia; MALME-3M melanoma; MDA-MB-231 breast; RXF 393 renal; SF-268 CNS; SF-295 CNS; SF-539 CNS; UACC-257 melanoma; M14 melanoma.
Assay in all cases: NCI-60 one-dose screen, 48 h (100 = growth as untreated, 0 = no growth, -100 = all killed)
What all share (settings): 10 µM unless noted

The structures appear in SMILES notation. Compounds without any hit were thinned out: in the full panel of roughly 83,000, 20% have a hit.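 Values shown are percent growth following 48 h exposure of cells in 96-well plates to a single concentration of compound; below 10 was considered active.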 Values without a mark were called inactive. Calls of active or inactive are those of the source.

Take `O=c1c2cc(Br)cc(Br)c2nc(-c2ccc(Cl)cc2)n1/N=C/c1cccc(F)c1`: the growth was 53.6% with NCI-H23 lung; 40.9% in the test with NCI-H226 lung; 49.3% in the test with NCI-H322M lung; 10.8% in the test with HOP-62 NSCLC; 40.1% with NCI-H460 lung; 38.9% with NCI-H522 lung. Besides, the growth with A549/ATCC NSCLC was 48.6%; in the test with 786-0 renal, 9.97% (active); with COLO 205 colon it was 54.3%; in the test on DU-145 prostate, 91.4%; in the test with K-562 leukemia it was 63.2%; in the test with MALME-3M melanoma it was 63.3%. The growth in the test with MDA-MB-231 breast is 46.1%; with RXF 393 renal, 47.2%; in the test with SF-268 CNS it was 70.4%; in the test with SF-295 CNS, 41%; in the test on SF-539 CNS it was 64.4%; with UACC-257 melanoma, 93%. In the test with M14 melanoma, the growth is 67.5%.

With `ClCc1c(Cl)c(Cl)c(Cl)c(CCl)c1Cl`, the growth with NCI-H23 lung is 82.8%; with NCI-H226 lung, 35%; in the test with NCI-H322M lung, 94%; with HOP-62 NSCLC, -28.8% (active); in the test with NCI-H460 lung, 73.8%; in the test with NCI-H522 lung, -64.6% (active). In addition, the growth is 94.9% in the test on A549/ATCC NSCLC; 76.3% in the test on 786-0 renal; -87.4% (active) with COLO 205 colon; 14.8% in the test with DU-145 prostate; -20.8% (active) in the test with K-562 leukemia; -40.3% (active) with MALME-3M melanoma. The growth is 47.8% in the test on MDA-MB-231 breast; -75.9% (active) in the test on RXF 393 renal; 33.5% in the test on SF-268 CNS; 97.5% in the test on SF-295 CNS; 97.6% in the test on SF-539 CNS; 19.9% in the test with UACC-257 melanoma. For the same compound, in the test on M14 melanoma, the growth was 35.5%.

Turning to `CCN(CC)c1ccc2c(cc1=O)[C@@H](NC(C)=O)CCc1cc(OC)c(OC)c(OC)c1-2`, the growth in the test with NCI-H23 lung is 49.5%; in the test on NCI-H226 lung, 51%; with NCI-H322M lung, 30.9%; in the test on HOP-62 NSCLC it was 30.9%; with NCI-H460 lung, 3.44% (active); in the test on NCI-H522 lung it was -38.8% (active). The growth in the test on A549/ATCC NSCLC is 13.2%; with 786-0 renal, 15.6%; in the test with COLO 205 colon, -62.8% (active); in the test on DU-145 prostate, -10.2% (active); with K-562 leukemia, 0.286% (active); in the test on MALME-3M melanoma, 99%. Also, the growth in the test on MDA-MB-231 breast is 15.1%; with RXF 393 renal, 58.8%; with SF-268 CNS it was 24.4%; in the test on SF-295 CNS, 11.3%; in the test with SF-539 CNS, -3.76% (active); in the test with UACC-257 melanoma, 63.1%. The growth with M14 melanoma was -0.777% (active).

Regarding `C=CCOc1ccc2c(C)cc(=O)oc2c1`, the growth is 102% with NCI-H23 lung; 109% in the test on NCI-H226 lung; 126% in the test with NCI-H322M lung; 112% in the test on HOP-62 NSCLC; 99.6% with NCI-H460 lung; 93.3% in the test with NCI-H522 lung. Further, the growth was 89.6% in the test on A549/ATCC NSCLC; 109% with 786-0 renal; 138% in the test with COLO 205 colon; 109% with DU-145 prostate; 99.4% with K-562 leukemia; 132% with MALME-3M melanoma. Besides, the growth was 128% in the test on MDA-MB-231 breast; 134% in the test with RXF 393 renal; 109% in the test with SF-268 CNS; 99.8% in the test with SF-295 CNS; 103% in the test on SF-539 CNS; 105% with UACC-257 melanoma. The growth in the test with M14 melanoma was 122%.

Turning to `O=C(CC(=O)c1cccc(Cl)c1)c1cccc(Cl)c1`, the growth in the test on NCI-H23 lung was 28.4%; with NCI-H226 lung, 41.5%; with NCI-H322M lung it was 47.9%; with HOP-62 NSCLC, 22.1%; with NCI-H460 lung, 21.6%; in the test with NCI-H522 lung, 38.5%. In addition, the growth is 57.7% in the test on A549/ATCC NSCLC; 43% in the test with 786-0 renal; 46.9% in the test on COLO 205 colon; 42.6% with DU-145 prostate; 20.8% in the test on K-562 leukemia; 64.5% in the test with MALME-3M melanoma. Also, the growth in the test on MDA-MB-231 breast is 45.2%; with RXF 393 renal it was 61.9%; in the test with SF-268 CNS it was 51.4%; with SF-295 CNS, 26.8%; with SF-539 CNS, 41.4%; in the test on UACC-257 melanoma, 52.7%. The growth in the test on M14 melanoma is 37.3%.

As for `CCOC(=O)N1C2CCC(C2)N1C(=O)OCC`, the growth in the test with NCI-H23 lung was 104%; in the test on NCI-H226 lung, 91.9%; with NCI-H322M lung, 115%; in the test with HOP-62 NSCLC it was 108%; in the test with NCI-H460 lung, 108%; in the test with NCI-H522 lung, 91.5%. Moreover, the growth in the test with A549/ATCC NSCLC was 107%; in the test with 786-0 renal, 101%; in the test with COLO 205 colon it was 110%; in the test on DU-145 prostate, 104%; in the test with K-562 leukemia it was 94.6%; in the test with MALME-3M melanoma, 104%. Moreover, the growth in the test on MDA-MB-231 breast is 115%; in the test on RXF 393 renal, 106%; in the test on SF-268 CNS it was 97%; in the test on SF-295 CNS it was 106%; with SF-539 CNS, 132%; with UACC-257 melanoma, 107%. Also, the growth in the test with M14 melanoma was 108%.

Turning to `CCC1N=C(N)N=C(N)N1c1ccc(Cl)cc1` (configuration not stated), the growth in the test on NCI-H23 lung is 89.4%; in the test with NCI-H226 lung it was 96.5%; with NCI-H322M lung it was 90.4%; in the test with HOP-62 NSCLC it was 102%; in the test on NCI-H460 lung it was 39.1%; in the test with NCI-H522 lung, 90.9%. For the same compound, the growth is 38% in the test with A549/ATCC NSCLC; 58.6% with 786-0 renal; 121% in the test with COLO 205 colon; 105% in the test on DU-145 prostate; 57.1% in the test with K-562 leukemia; 61.6% in the test on MALME-3M melanoma. For the same compound, the growth with MDA-MB-231 breast was 99.5%; in the test on RXF 393 renal it was 89.3%; in the test on SF-268 CNS it was 77.2%; in the test on SF-295 CNS, 88.9%; with SF-539 CNS it was 109%; in the test with UACC-257 melanoma, 88.1%. Besides, the growth in the test with M14 melanoma was 79.7%.

`CNC(=O)OC1C(O[C@H]2C[C@H]3[C@@H]4CC=C5C[C@@H](O)CC[C@]5(C)[C@H]4CC[C@]3(C)[C@H]2[C@H](C)C(=O)CCC(C)C)OCC(O)C1OC1OCC(O)C(O)C1OC(=O)c1ccc(OC)cc1` (some centres not stated): the growth was 39.3% with NCI-H23 lung; 3.4% (active) in the test on NCI-H226 lung; 57.6% in the test on NCI-H322M lung; 0.544% (active) in the test with HOP-62 NSCLC; 1.55% (active) with NCI-H460 lung; -35.8% (active) in the test with NCI-H522 lung. For the same compound, the growth in the test on A549/ATCC NSCLC is 11.5%; in the test with 786-0 renal, -14.3% (active); in the test on COLO 205 colon it was -42.8% (active); in the test on DU-145 prostate it was 42%; in the test with K-562 leukemia, -20.5% (active); in the test on MALME-3M melanoma, 4.11% (active). Besides, the growth was 32.5% in the test with MDA-MB-231 breast; -64.4% (active) in the test with RXF 393 renal; 0.344% (active) in the test on SF-268 CNS; -63.3% (active) in the test on SF-295 CNS; -53.5% (active) in the test on SF-539 CNS; -54.9% (active) in the test with UACC-257 melanoma. Further, in the test with M14 melanoma, the growth was -65.5% (active).

The values above are taken from PubChem BioAssay (NCI).
